Data as given in PubChem BioAssay AID651814 (National Center for Advancing Translational Sciences (NCATS), 2012).
Screen size: about 2,100 compounds; about 590 (28%) were called active. Roughly 42% stayed inconclusive and do not appear here. Calls come from the whole dose curve; as a rule, active = well fitted inhibition curve with a large enough effect; inconclusive = small, poorly fitted or top-dose-only effect; inactive = flat fitted curve, though single readings scatter. Some of the results follow.

target: DNA dC->dU-editing enzyme APOBEC-3F (Homo sapiens) (UniProt Q8IUX4); test: qHTS for inhibitors of Vif-A3F interactions: Cherry picks; conditions: HeLa A3F-eYFP + Vif (tagged APOBEC3F with the HIV-1 protein that degrades it), eYFP fluorescence, 24 h; note: nearly all actives have a fitted effect of over 70% in size;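 for Max response: % of control where 0% means no effect; active compounds raise eYFP fluorescence by blocking Vif-driven A3F loss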
From the text: The recent discovery and characterization of host restriction factors, which provide a potent defense to invading retroviruses, has provided new targets for antiviral drug development. APOBEC3G (A3G) and APOBEC3F (A3F) are potent cytidine deaminases that block HIV-1 replication; HIV-1 expresses the Vif protein, which counteracts A3G and A3F by binding to them and inducing their proteasomal degradation. The Vif-A3G and Vif-A3F interactions provide two potential targets for development of small molecules which can interfere with the ability of Vif to degrade A3G or A3F. […] To identify inhibitors that can interfere with Vif mediated degradation of A3G and A3F, we have developed Hela cell lines that stably express A3G or A3F tagged with eYFP at the C-terminal end (A3G-eYFP or A3F-eYFP, respectively) and Vif. In the absence of an inhibitor, Vif induces degradation of A3G-eYFP and A3F-eYFP, and the cells are not fluorescent. In the presence of an inhibitor, it is expected that Vif will be unable to degrade A3G-eYFP and/or A3F-eYFP, resulting in an increase in yellow fluorescence. In this assay, Vif A3F was screened against the cherry picks ordered from the MLSMR. NIH Chemical Genomics Center [NCGC] NIH Molecular Libraries Probe Centers Network [MLPCN] MLPCN Grant: MH093245 Assay Submitter (PI): Vinay Pathak, National Cancer Institute
A3F-Vif cells were harvested from T225 flask and resuspended in phenol free OPTI-MEM medium with 5% FBS. Then 5 uL of 140,000 cells/mL resuspended cells was dispensed into each well of low base Aurora COC 1,536-well plates (black walled, clear bottom) using a Multidrop Combi dispenser. After overnight culture at 37 deg C with 5% CO2, a total of 23 nL of compounds at 5 selected concentrations from the NPC or positive control (2 mM stock of MG132) in DMSO was transferred to each well of the assay plate using a pintool (Kalypsys, San Diego, CA), and the plates were further incubated at 37 deg C with 5% CO2 for 24 hours. After that, the plates were measured on Acumen Explorer (TTP Lab Tech). The fluorescence was detected by 488 nm/Ex and […].
Potency is the fitted concentration of half-maximal effect.

DNA dC->dU-editing enzyme APOBEC-3F (Homo sapiens), sequence (Q8IUX4 whole entry, looked up): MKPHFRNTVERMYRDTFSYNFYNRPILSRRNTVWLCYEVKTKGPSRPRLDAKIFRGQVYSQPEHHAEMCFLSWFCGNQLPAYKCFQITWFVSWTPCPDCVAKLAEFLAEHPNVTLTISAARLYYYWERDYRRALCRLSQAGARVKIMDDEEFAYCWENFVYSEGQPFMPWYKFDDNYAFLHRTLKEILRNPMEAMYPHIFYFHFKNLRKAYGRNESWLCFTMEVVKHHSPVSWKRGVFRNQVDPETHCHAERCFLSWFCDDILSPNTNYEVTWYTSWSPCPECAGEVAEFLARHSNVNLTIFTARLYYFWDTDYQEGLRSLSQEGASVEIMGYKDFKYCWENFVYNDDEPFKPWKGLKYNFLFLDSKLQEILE

Potency, active:
Cc1cc(C)c2nccc(/C=C/c3ccc(N(C)C)cc3)c2c1 10.3 µM
C=CCN1C(=O)/C(=C\C=C2\N(C)c3ccccc3C2(C)C)SC1=S 0.461 µM
CCOc1cc(N(CC)CC)ccc1/C=C(/C#N)c1nc2ccccc2[nH]1 1.46 µM
O=C1COc2ccc(C(=O)CSc3nc4ccccc4c(=O)n3-c3ccc(Cl)c(Cl)c3)cc2N1 18.4 µM
Cc1cc(/C=C2\NC(=S)N(C)C2=O)ccc1N1CCCC1 12.5 µM
CCCN1CCc2c(sc(NC(=O)c3ccc(S(=O)(=O)N(C)c4ccccc4)cc3)c2C(N)=O)C1 20.6 µM
COc1ccc(OC)c(/C=C/c2nc3ccccc3[nH]c2=O)c1 18.4 µM
Cc1cc2nc3c(=O)n(C4CCCCC4)c(=O)[nH]c3nc2cc1N 16.4 µM
O=C(Nc1ccc([N+](=O)[O-])cc1)C(Cc1ccccc1)N1C(=O)c2cccc3cccc(c23)C1=O (centres undefined) 12.5 µM
CCOC(=O)Nc1cc2c(c(N)n1)N=C(c1ccccc1)CN2 0.0259 µM
CCc1cc[n+](-c2nc3ccccc3nc2[N-]S(=O)(=O)c2ccc(Br)s2)cc1 23.1 µM
CN1C/C(=C\c2ccc(N3CCOCC3)cc2)C(=O)/C(=C/c2ccc(N3CCOCC3)cc2)C1 18.4 µM
CN1C(=S)N(c2cccnc2)C(=O)/C1=C\c1ccc(N(C)C)cc1 15.8 µM
CCN(CC)S(=O)(=O)c1cc([N+](=O)[O-])ccc1N=Nc1c(O)[nH]c2ccccc12 16.4 µM
Cc1cc(N2CCCC2)ccc1/C=C1\NC(=S)N(C)C1=O 1.84 µM
CN(C)c1ccc(/C=C/c2ccnc3ccc(-c4ccccc4)cc23)cc1 2.31 µM
C(=C\c1c[nH]c2ccccc12)/c1ccc2ccccc2n1 23.1 µM
COc1ccc(C(=O)c2sc3nc(C)cc(-c4cccs4)c3c2N)cc1 18.4 µM
CCN(CC)C(=O)c1sc2nc(-c3cccs3)cc(-c3ccc(Cl)cc3)c2c1N 15.8 µM
CCOC(=O)/C=c1/s/c(=C/c2ccc3cc(OC)ccc3c2)c(=O)n1CC(=O)NCC1CCCO1 (centres undefined) 18.4 µM
CC(NC(=O)c1ccc(Nc2nc3ccccc3n3nnnc23)cc1)c1ccccc1 (centres undefined) 16.4 µM
O=C(N/N=C/c1ccc([N+](=O)[O-])o1)c1cc2c(ccc3ccccc32)o1 9.2 µM
CC(=O)n1c2ccccc2c2nc3ccccc3nc21 11.6 µM
CN(C)c1ccc(/C=C/c2ccnc3ccccc23)cc1 13 µM
CC(C)n1c(O)c(N=Nc2ccc(Cl)nn2)c2ccccc21 20.6 µM
Cc1cc(NC(=O)CSc2nc3c(C)cccc3cc2C#N)no1 7.31 µM
O=C(N/N=C\C=C\c1ccc([N+](=O)[O-])o1)c1cccs1 12.5 µM
O=C1S/C(=C\c2ccc(N3CCOCC3)o2)C(=O)N1c1ccccc1 3.53 µM
CCN(CC)c1cc(C)c(/C=C/c2ccnc3ccccc23)cc1C 13 µM
Cc1cc(NC(=O)/C(C#N)=C\c2ccc(-c3ccc(SC(F)F)cc3)o2)n(-c2ccccc2)n1 9.2 µM
CCOC(=O)C1C(=O)C=C(/C=C/c2ccc(N(C)C)cc2)CC1c1ccccc1 (centres undefined) 10.3 µM
Oc1cccc(Nc2nc(O)c(/C=C3\C=Nc4ccccc43)s2)c1 14.6 µM
Cc1cc(/C=C2\SC(=S)N(Cc3ccco3)C2=O)c(C)n1-c1cccnc1 20.6 µM
CC(C)n1cc(/C=C/c2cc[n+](C)cc2)c2ccccc21 1.4 µM
CN(C)c1ccc(/C=C/c2ccnc3ccc(I)cc23)cc1 8.2 µM
Cc1sc(-c2cc3c([nH]c2=O)CC(c2ccccc2)CC3=O)nc1-c1ccc(Cl)cc1 (centres undefined) 1.84 µM
C1=Cc2ccccc2/C1=C\c1cc2c3c(c1)CCCN3CCC2 18.4 µM
COc1ccc(-c2cnc3c(NC=O)cc(-c4ccccc4)cn23)cc1OC 4.98 µM
CN(C)c1ccc(/C=C2/C[N+](C)(C)C/C(=C/c3ccc(N(C)C)cc3)C2=O)cc1 2.59 µM
N#CC(=Cc1ccccn1)c1nc(-c2ccc(Cl)cc2)cs1 15.8 µM
Cc1cc(/C=C2\SC(=S)N(Cc3ccco3)C2=O)c(C)n1-c1ccccc1 18.4 µM
CCOCCCNC(=O)/C(C#N)=C/c1ccc([N+](=O)[O-])o1 16.4 µM
CC[N+](C)(C)c1ccc(/C=C/c2ccncc2)cc1 4.11 µM
COc1ccc(-n2c(O)c(/C=N/NS(=O)(=O)c3ccc(C)c([N+](=O)[O-])c3)c3ccccc3c2=O)cc1OC 14.6 µM
Cc1ccc(NC(=O)/C=C/c2ccc([N+](=O)[O-])s2)cc1 5.17 µM
C[n+]1cc(C(=O)N2CCCCC2)ccc1/C=C/c1c[nH]c2ccccc12 14 µM
Cc1cc([N+](=O)[O-])ccc1-c1ccc(/C=N/NC(=O)c2ccc(Br)o2)o1 18.4 µM
O=[N+]([O-])c1ccc(N2CCN(Cc3ccccc3)CC2)c2c1no[n+]2[O-] 14 µM

Max response, inactive:
Cc1ccccc1NC(=O)CSC1=C(C#N)C(c2ccsc2)CC(=O)N1 (centres undefined) -7.98%
CCCOc1ccc2cc(C(=O)NCc3ccccc3)c(=O)oc2c1 -1.07%
N#C/C(=C/c1ccc(N2CCCCCC2)o1)c1cccc(F)c1 -26.2%
COc1ccc(OC)c(Nc2nc(-c3ccncc3)nc3ccccc23)c1 -10.6%
Cc1ccc(C)c(NC(=O)N2CC=C(c3c[nH]c4ccccc34)CC2)c1 -19.7%
CC(=O)c1cccc(-c2ccnc3c2CC(C(=O)Nc2ccc(Cl)cc2)O3)c1 (centres undefined) -28.2%
CCC(=O)NC(=S)Nc1cccc(Cl)c1N1CCCC1 -0.93%
O=C(N/N=C/c1ccc2c(c1)OCO2)c1ccc2c(c1)OCCO2 -24.9%
Cn1ccnc1Sc1nc2ccccc2nc1NS(=O)(=O)c1ccccc1 -9.48%
COCCNC(=S)N/N=C(\C)c1ccccc1O 0.575%
O=C(NCc1cccnc1)c1ccc([N+](=O)[O-])o1 -20.4%
CCCC(=O)NC1=C(Cl)C(=O)c2ccccc2C1=O 5.27%
CCCCn1c(N)c(N(Cc2ccccc2OC)C(=O)c2ccc([N+](=O)[O-])s2)c(=O)[nH]c1=O -9.57%
N#CC1=C(N)Oc2c(sc3ccccc23)C1c1ccco1 (centres undefined) -18.3%
O=C(N/N=C/C=C/c1ccco1)c1ccncc1 -0.284%
CCCSc1nnc(N2C(=O)C(O)=C(C(=O)c3ccco3)C2c2ccccc2F)s1 (centres undefined) -6.1%
CN(C)S(=O)(=O)c1ccc(N2CCCC2)c(C(=O)N2CCN(S(=O)(=O)c3ccc(F)c(F)c3)CC2)c1 3.41%
O=C(CC1CC2CCC1C2)Nc1nc(-c2ccccn2)cs1 (centres undefined) 0.305%
CC(=O)c1cccc(-c2ccnc3c2CC(C(=O)Nc2cccc(NS(C)(=O)=O)c2)O3)c1 (centres undefined) -25.6%
CCN(CC)C(=O)CSC(Nc1cccc(F)c1)=C(C#N)C#N -4.73%
O=C1N/C(=N\N=C\c2ccco2)SC1Cc1ccccc1[N+](=O)[O-] (centres undefined) -0.95%
Cc1ccc2nc(/C(C#N)=C/c3ccc(-c4cccc([N+](=O)[O-])c4)o3)[nH]c2c1 -29.2%
COc1ccc(OC)c2sc(NC(=O)CCS(=O)(=O)c3ccccc3)nc12 -17.2%
CO/N=C/c1ccc(OC)c(Oc2nc(OC)cc(OC)n2)c1 -21.4%
O=S(=O)(N=C1C=CC(=NS(=O)(=O)c2ccccc2)c2ccccc21)c1ccccc1 -24.1%
CC(C)CC(=O)NC(=S)N(Cc1ccccc1)Cc1ccccc1 -4.2%
COc1cccc(Nc2nc(Nc3ccc(Cl)c(C(=O)O)c3)nc(C)c2[N+](=O)[O-])c1 -16.3%
Cc1cc(C)c(C(=O)N(CCN(C)C)CC2CCCN(Cc3ccccc3F)C2)o1 (centres undefined) 2.52%
CS(=O)(=O)Nc1cccc(C2=NN(S(C)(=O)=O)C(c3ccc4c(c3)OCO4)C2)c1 (centres undefined) -28.5%
O=C(O)c1ccc(N/N=C/C(Br)=C/c2ccccc2)cc1 -18.2%
CC(=O)c1cccc(NC(=S)N2c3ccccc3CC2C)c1 (centres undefined) 9.61%
COc1ccccc1-c1c(C#N)c(N)nc2c1CCc1ccccc1-2 -14.7%
COc1ccc2cc(C(=O)C3CCCN(Cc4ccccn4)C3)ccc2c1 (centres undefined) 1.49%
CCn1c(SCC(=O)Nc2cccc(O)c2)nc2c1c(=O)n(C)c(=O)n2C 0.997%
CCOC(=O)c1cnc(-n2nc(C)cc2C)nc1NNc1nc(-c2ccccc2)cc(-c2ccccc2)n1 6.49%
CCc1nnc(NC(=O)CSc2nnc(-c3ccccc3O)n2-c2ccc(C)cc2C)s1 -23.9%
Cc1cc(-n2c(SCC(=O)Nc3ccc(Br)cc3)nc3n[nH]c(C)c3c2=N)ccc1Cl -24.1%
N#Cc1c(C(F)(F)F)cc(-c2cccs2)nc1SCC(=O)Nc1cccc(Cl)c1 -7.91%
COc1ccc(/C=N/n2cc(-c3ccccc3)nc2N)cc1 -18.9%
Cc1ccc(S(=O)(=O)C(C#N)c2nc3ccccc3nc2N2CCCC2)cc1 (centres undefined) -28.7%
CSc1cccc(NC(=O)c2cc3c(COC(C)=O)cnc(C)c3oc2=O)c1 -5.04%
